Assay outcomes as filed in PubChem BioAssay.
Sampled rows, rich in hits. Any-hit rate of the full collection: about 6.6%.
KB-V1 MDR tox: qHTS assay for MDR1-selective chemotherapeutics: Primary screen using the drug-selected MDR subline cells KB-V1 | KB-V1 MDR cells viability, CellTiter-Glo, 72 h | Potency, µM (titrated, usually from 46.1 µM), usual class: cytotoxic | 3.4% of 400,000 active; also: % is scaled to controls: 0 for no effect and ±100 for the full control effect; nearly all actives have a fitted effect of over 60% in size
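Drug-selected KB-V1 cells, grown in DMEM lacking phenol red with 10% FBS, receive compound titrations; after three days at 37 degrees C, surviving cell ATP is quantified by CellTiter-Glo luminescence and responses normalized and curve-fitted.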
HT1080 IDH1KD tx: qHTS for induction of synthetic lethality in tumor cells producing 2HG: qHTS for the HT-1080-IDH1KD cell line. HT-1080 IDH1 knockdown viability, ATP luminescence, 48 h. Potency, µM (doses to about 46.1 µM), for inactives: at the highest dose activity, negative = toxicity, actives largely listed as cytotoxic. 2% of 360,000 active;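 also: 0% = DMSO wells and -100% = cell-free medium wells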
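In this qHTS, HT-1080 cells depleted of IDH1 are exposed for 48 h at 37 °C to compound titrations. Toxicity is scored from CellTiter-Glo luminescence, with DMSO as full viability and medium alone as none.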
TGFb inhibitor: qHTS for Inhibitors of TGF-b; 1.2% of 410,000 active; Potency, µM (highest dose often 46.1 µM), for inactives: at the highest dose activity, negative = inhibition, actives largely listed as inhibitors; AID 588855, 2011; HepG2 CAGA-GFP TGF-b/SMAD3 reporter, GFP fluorescence, 18 h; TGF-beta stimulated, 500 pg/mL final; also: % is scaled to controls: 0 for no effect and ±100 for the full control effect; nearly all actives have a fitted effect of over 65% in size
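HEPG2 CAGA-GFP, 1000 cells/well; 2 h settle, 37 C; cpd via pin tool; TGF-b 500 pg/mL final; 18 h, 37 C; GFP imaging ex488/em500-530; %Activity normalised to -TGF-b and +DMSO controls; CRC fit, curve class.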
HepG2 tox: qHTS for Inhibitors of TGF-b: Cytotox Counterscreen. HepG2 CAGA-GFP viability, ATP luminescence, 18 h. Potency, µM (series often up to 46.1 µM), inactives show at the top dose activity change, negative = cytotoxicity, actives largely listed as cytotoxic. 0.76% of 410,000 active. AID 588856, 2011
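HepG2 CAGA-GFP cells (1000/well, DMEM with 1% FBS) received compound, then TGF-beta at 500 pg/mL final, and were incubated 18 hours at 37 degrees C. Viability was read by CellTiter-Glo luminescence. Media-only wells were set as complete cell-killing and DMSO as no toxicity.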
HT1080-NT tox: qHTS for induction of synthetic lethality in tumor cells producing 2HG: qHTS for the HT-1080-NT fibrosarcoma cell line; HT-1080-NT fibrosarcoma viability, CellTiter-Glo ATP luminescence, 48 h; Potency, µM (titrated, usually from 46.1 µM), inactives show at the top dose activity, negative = less viability, most hits filed as cytotoxic; 1.6% of 360,000 active;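 also: NT is the 2HG producing partner of a matched IDH1 knockdown line; 0% = DMSO-treated cells and -100% = media-only wells without cells; nearly all actives have a fitted effect of over 55% in size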
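A 48-hour cytotoxicity screen used HT-1080-NT cells plated 2 hours before compound delivery. ATP-based CellTiter-Glo luminescence measured viability, normalized to DMSO and no-cell controls.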
KB-3-1 tox: qHTS assay for MDR1-selective chemotherapeutics: Primary screen using the parental adenocarcinoma cell KB-3-1; KB-3-1 viability, CellTiter-Glo ATP luminescence, 72 h; Potency, µM (doses to about 46.1 µM), most hits filed as cytotoxic; 1.4% of 400,000 active; also: % is scaled to controls: 0 for no effect and ±100 for the full control effect; nearly all actives have a fitted effect of over 60% in size
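Screening of KB-3-1 cells (DMEM, 10% FBS, phenol-red free) ran from lowest to highest compound concentration; after 72 h at 37 °C viability was read luminescently and curves fitted.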
Starred values were filed as active, the others as inactive; i = inactive; ? = inconclusive; . = no result shown; [ ] = remark or other dose. Calls follow the shape of the dose curve; as a rule, active = well fitted curve in the direction sought with a large enough effect; inconclusive = small, poorly fitted or top-dose-only effect, or another doubt; inactive = no such curve, though single readings can be large; an effect the other way counts as inactive or inconclusive. Potency is read from the fitted curve at half-maximal effect.

SMILES	KB-V1 MDR tox	HT1080 IDH1KD tx	TGFb inhibitor	HepG2 tox	HT1080-NT tox	KB-3-1 tox
Cc1cccc(-c2nnc3n2N=C(c2ccccc2)CS3)c1	8.2µM*	-14%	-3%	3%	-8%	?
CCOc1ccc2nc(NC(=O)c3ccccn3)sc2c1	?	16µM*	-9%	-32%	?	?
CC(C)(C)C(=O)NCCc1nc2ccccc2n1CCCCOc1ccc(Cl)cc1	i	.	?	-95%	.	i
COc1cccc2c1cc1c(=O)n(CC(=O)NCc3ccco3)nc(C)n12	.	.	-15%	-2%	.	.
CCCCc1c(-c2ccc(OC)c(OC)c2)ncn1CCc1ccccc1OC	9.2µM*	12µM*	.	.	15µM*	?
CCOC(=O)N1CCN(CCC(=O)c2ccc(Cl)cc2)CC1	?	-18%	?	-59%	?	21µM*
CN1CCN(c2ncnc3c2ncn3[C@H]2CN(Cc3ccc(-c4ccccc4)cc3)C[C@@H](CO)O2)CC1	i	9.2µM*	?	11µM*	18µM*	i
O=C(Nc1ccc(Cl)c(Cl)c1)c1cc(S(=O)(=O)N2CCN(c3cccc(Cl)c3)CC2)ccc1F	i	.	?	-2%	.	i
Cc1ccc(C(c2nnnn2CCc2ccccc2)N2CCSCC2)cc1 (configuration not stated)	?	0%	6%	1%	-1%	i
Cc1ccc(NC(=O)Cn2c(O)c(N=NC(=O)c3cc4ccccc4cc3O)c3ccccc32)cc1	?	?	0%	-42%	21µM*	?
CCC1=Nc2cc(C(=O)NCCCOC)ccc2Sc2ccc(Br)cc21	?	.	?	-1%	.	0.82µM*
c1ccc(COc2ncnc3c2ncn3CCCN2CCN(Cc3cccc4ccccc34)CC2)cc1	?	?	?	-116%	16µM*	15µM*
CC1CN(c2ccc(C(F)(F)F)cc2[N+](=O)[O-])CCN1S(C)(=O)=O (configuration not stated)	i	6%	-8%	-4%	2%	i
N#CC1=C(SCC(=O)c2cc3ccccc3oc2=O)NC(=O)C(C#N)C12CCCC2 (configuration not stated)	i	0%	5%	-1%	-6%	i
COc1cc(C(=O)Oc2c(CN3CCOCC3)cc(Cl)c3cccnc23)cc(OC)c1OC	?	?	4µM*	-88%	?	?
COc1ccccc1NC(=S)N1CC(C)(C)C1=O	i	11%	2%	5µM*	1%	i
CN(C)CCNCCCNc1c2ccccc2nc2cccc([N+](=O)[O-])c12	i	?	-4%	-12%	-24%	0.016µM*
CCOc1ccc(Nc2sc(C(=O)c3ccc4c(c3)OCO4)c(N)c2S(=O)(=O)c2ccc(C)cc2)cc1	i	.	8%	-12%	.	i
CSc1nc(N(C)NC(=O)c2ccccc2)c2ccccc2n1	1.2µM*	0.58µM*	-7%	3%	0.58µM*	1µM*
O=C(Nc1ccc(F)cc1F)c1sccc1SCc1cccc(C(F)(F)F)c1	16µM*	1%	?	-7%	10%	i
Cc1ccc(NC(=S)NC(=O)c2ccc(F)cc2)cc1S(=O)(=O)Nc1ccccc1Cl	?	?	?	-3%	?	23µM*
CC1(c2ccc3ccccc3c2)NC(=O)N(CC(=O)O)C1=O (configuration not stated)	i	0%	0%	9%	-8%	i
CC(C)(C)NC(=O)c1ccc(COc2ccc(Cl)cc2Cl)o1	13µM*	-21%	0%	-20%	?	?
O=C(CCNC(=O)c1ccc(Cl)cc1)NC1CCCCCC1	.	-1%	-23%	-8%	-13%	.
NC(=O)C1CCN(c2nnc(-c3ccc4c(c3)OCCCO4)s2)CC1	i	.	.	.	.	i
SMILES	KB-V1 MDR tox	HT1080 IDH1KD tx	TGFb inhibitor	HepG2 tox	HT1080-NT tox	KB-3-1 tox
O=C(Nc1ccc(N2CCN(C(=O)c3ccc(Cl)cc3)CC2)cc1)c1ccc2c(c1)OCCO2	i	-19%	?	-6%	?	i
Cn1c(=O)c2c(nc(NCc3ccc4c(c3)OCO4)n2Cc2ccc(F)cc2)n(C)c1=O	?	?	?	-21%	?	?
Cc1ccc(S(=O)(=O)N2CCOCC2)cc1C(=O)Nc1ccc(N2CCCCCC2)cc1	?	?	?	-19%	-14%	3.7µM*
CCOCCOC(=O)c1[nH]c2c(c1C)C(=O)CC(c1ccc(N(C)C)cc1)C2 (configuration not stated)	?	?	9%	25%	1%	?
Cn1ccnc1SCC(=O)Nc1cc(Cl)ccc1Cl	i	.	10%	-6%	.	i
Nc1ccccc1SC(CC(=O)c1ccccc1)c1ccc([N+](=O)[O-])cc1 (configuration not stated)	i	?	?	-64%	-9%	21µM*
O=C(/C=C\c1ccccc1)Oc1cccc2cccnc12	i	-23%	?	-1%	?	i
COc1ccccc1NC(=O)c1cnc(SCC(=O)N2CCCc3ccccc32)n(C)c1=O	.	.	-1%	-5%	.	.
Cc1cccc(Oc2coc3cc(OC(=O)c4cccs4)ccc3c2=O)c1	i	4%	5%	-1%	4%	i
CCCCN(CCCNC(=O)CN1N=C(c2ccc(C)cc2)CCC1=O)c1ccccc1	.	.	13µM*	-82%	.	.
COc1ccc(NC(=O)C2CCCN2S(=O)(=O)c2ccc3c(c2)CCCC(=O)N3)cc1Cl (configuration not stated)	i	.	-28%	-21%	.	i
CCN(CC)c1ccc(/C=N/N2CCN(Cc3cccc4ccccc34)CC2)c(O)c1	16µM*	-15%	22%	-13%	0%	i
COc1ccc(CCNc2oc(/C=C/c3ccc(OC)c(OC)c3)nc2C#N)cc1	.	.	-1%	-11%	.	.
CSc1cccc(NC(=S)N(CCCN2CCCC2)Cc2cccn2Cc2ccc(Cl)cc2)c1	18µM*	?	?	-175%	18µM*	i
CCOc1ccc2ccccc2c1/C=N/NC(=O)c1cc(C)[nH]n1	?	-15%	-2%	-6%	-18%	i
Cc1cccc(OCC(=O)N2CCC(c3nc4ccccc4o3)CC2)c1C	.	.	-1%	-36%	.	.
